Screening results from PubChem.
The list is not random: actives were taken first. Their share in the collection is about 3.2%.
FBPA coupling cs: qHTS Assay for Inhibitors of Fructose-1,6-bisphosphate Aldolase from Giardia Lamblia: Coupling assay counterscreen; coupling enzyme system counterscreen, AmpLite Red fluorescence; activity change, negative = inhibition, % at 58.2 µM, hits read low; AID 2472, 2010; 290,000 compounds, 0.67% hits; in the data active means activity change below about -30%
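Counterscreen lacking aldolase: glyceraldehyde-3-phosphate coupling-enzyme reagent preincubated 10 min at RT with compound (at 57.5 uM final), then substrate/coupling system with AmpLite Red added; fluorescence read at 525/598 nm after 20 min RT.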
USP1-UAF1 inh: Inhibitors of USP1/UAF1: Primary Screen | 390,000 compounds, 0.23% hits | Ubiquitin carboxyl-terminal hydrolase 1 (Homo sapiens), O94782 | recombinant USP1/UAF1, Ub-Rhodamine cleavage fluorescence | Potency, µM (series often up to 57.1 µM), inactives show top-dose activity change, negative = inhibition, actives largely listed as inhibitors; further: potency means the concentration at half of the fitted maximal effect; nearly all actives have a fitted effect of over 60% in size
Target sequence (O94782 whole entry, looked up): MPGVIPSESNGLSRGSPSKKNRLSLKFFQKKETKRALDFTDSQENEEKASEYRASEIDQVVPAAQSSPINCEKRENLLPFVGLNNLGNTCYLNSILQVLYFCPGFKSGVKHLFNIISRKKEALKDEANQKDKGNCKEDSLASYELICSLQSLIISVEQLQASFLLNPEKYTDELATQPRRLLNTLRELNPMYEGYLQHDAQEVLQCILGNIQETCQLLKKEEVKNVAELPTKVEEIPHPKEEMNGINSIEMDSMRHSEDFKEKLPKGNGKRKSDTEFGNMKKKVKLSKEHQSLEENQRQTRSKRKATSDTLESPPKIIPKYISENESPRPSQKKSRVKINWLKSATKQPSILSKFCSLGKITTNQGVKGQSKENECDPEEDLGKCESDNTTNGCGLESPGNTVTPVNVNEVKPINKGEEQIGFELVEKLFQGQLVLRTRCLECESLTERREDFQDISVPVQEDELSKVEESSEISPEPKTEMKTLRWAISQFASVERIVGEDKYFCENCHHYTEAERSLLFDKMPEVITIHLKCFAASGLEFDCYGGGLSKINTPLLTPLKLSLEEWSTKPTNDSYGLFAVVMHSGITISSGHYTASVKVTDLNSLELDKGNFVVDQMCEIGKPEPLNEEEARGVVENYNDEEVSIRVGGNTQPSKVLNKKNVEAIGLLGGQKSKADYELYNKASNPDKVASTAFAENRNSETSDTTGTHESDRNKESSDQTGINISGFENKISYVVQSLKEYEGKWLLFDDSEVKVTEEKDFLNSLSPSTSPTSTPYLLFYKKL
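In this screen, compounds sit with the deubiquitinase complex (1nM) for 15 min at room temperature before Ub-Rho is added at 150nM final. Fluorescence rise is then followed for 6 reads every 60 seconds.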
USP2a block: qHTS Assay for Inhibitors of Ubiquitin-specific Protease USP2a Using CHOP2 as the Reporter | 330,000 compounds, 0.01% hits | Ubiquitin carboxyl-terminal hydrolase 2 (Homo sapiens), O75604 | Potency, µM (series often up to 38.3 µM), inactives show at the top dose activity change, negative = inhibition, hits mostly inhibitors | USP2 core, Ub-CHOP2 coupled fluorogenic reporter, 485/531;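 further: potency means the concentration at half of the fitted maximal effect; plate controls were DMSO wells for no effect and full inhibition by NEM control for full effect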
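USP2 core (10nM final) preincubated 30min RT with compound in 20mM Tris-HCl pH 8.0, 2mM CaCl2, 2mM beta-mercaptoethanol, 0.05% CHAPS; 25nM Ub-CHOP2 plus 25nM reporter substrate added, fluorescence (Ex485/Em531) read after 60min.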
PLK1 PBD inh: qHTS for Inhibitors of PLK1-PDB (polo-like kinase 1 - polo-box domain): Primary Screen; Serine/threonine-protein kinase PLK1 (Homo sapiens), P53350; Plk1 PBD binding of FITC phosphopeptide, fluorescence polarization; Potency, µM, without a hit: max response, negative = inhibition, most hits filed as inhibitors; 360,000 compounds, 2.8% hits; AID 720504, 2013; further: potency means the concentration at half of the fitted maximal effect; series mostly up to about 57 µM; nearly all actives have a fitted effect of over 65% in size
GALK inh: qHTS Assay for Inhibitors of Human Galactokinase (GALK); Purified GALK, Kinase-Glo residual ATP luminescence; Potency, µM (series often up to 57.5 µM), inactives show at the top dose activity change, negative = inhibition, most hits filed as inhibitors; 270,000 compounds, 0.007% hits; further: potency means the concentration at half of the fitted maximal effect
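Human GALK (5 nM) with 35 uM ATP and 100 uM galactose in 20 mM HEPES pH 8.0, 5 mM MgCl2, 60 mM NaCl, 1 mM DTT, 0.01% BSA. After 1 h at room temperature, leftover ATP was read by Kinase-Glo Plus luminescence.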
VDR inhibitor: Inhibitors of the vitamin D receptor (VDR): qHTS; Vitamin D3 receptor (Homo sapiens), P11473; Potency, µM, inactives show max response, negative = inhibition, hits mostly inhibitors; VDR-SRC2-3 peptide fluorescence polarization, 2 h; AID 504847, 2011; 400,000 compounds, 0.93% hits; further: potency means the concentration at half of the fitted maximal effect
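Measured by FP: displacement of SRC2-3 coactivator peptide from VDR by library compounds, following a two-hour ambient incubation.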
* marks the source's active call; other numbers are inactive results; ? = inconclusive; . = not tested or not shown. Unless noted, the call rests on the fitted dose curve; in most records, active means well fitted curve in the direction sought with a large enough effect; inconclusive means small, poorly fitted or top-dose-only effect, or another doubt; inactive means no such curve, though single readings can be large; an effect the other way counts as inactive or inconclusive. Unless noted, on the % scale 0 is the no-effect control and ±100 the full control effect.

SMILES | FBPA coupling cs | USP1-UAF1 inh | USP2a block | PLK1 PBD inh | GALK inh | VDR inhibitor
CC(C)c1ccc(Nc2ncnc3onc(-c4ccc(F)cc4)c23)cc1 | . | ? | . | . | . | 1.4%
Cc1ccc(NC(=O)COC(=O)c2ccccc2Nc2ccccc2)cc1 | -10.0 | -14.3% | -1.8% | 0.5% | 2.2% | 7.1%
Cc1ccc(NC(=O)/C(C#N)=C/c2ccc(C)o2)cc1 | . | ? | . | . | . | -9.6%
CC(=O)c1c(C)[nH]c(C(=O)OCC(=O)N(C)c2c(N)n(Cc3ccccc3)c(=O)[nH]c2=O)c1C | . | -17.8% | 1.2% | 2.2% | . | -4.1%
O=C(CN1C(=O)C(=O)N(Cc2ccco2)C1=O)c1c[nH]c2ccccc12 | -0.4 | -6.7% | -1.7% | 26.7µM* | . | -19.9%
COc1ccc(N(C(=O)CNC(=O)c2ccco2)C(C(=O)NC2CCCCC2)c2ccco2)cc1 (centres undefined) | 0.2 | -12.7% | -0.9% | 1.9% | 0.3% | 2.2%
Cc1ccc2cc(C#N)c(NCCCNC(=O)C3CCCO3)nc2c1 (centres undefined) | -35.3* | -10.8% | 1.2% | -2.1% | 0.6% | -11.6%
CC1CC=C2C(C#N)=C(N)C(C#N)(C#N)C(c3cccs3)C2C1 (centres undefined) | -7.4 | ? | 4.8% | 26.7µM* | 3.3% | ?
Cc1ccc2c(c1)C(c1ccc(F)cc1)N(C(=O)c1cc3ccccc3oc1=O)CC(=O)N2 (centres undefined) | 5.5 | -25.8% | -0.1% | 1.6% | . | 19.0%
O=C1CCN2C=Nc3cccc4ccc1c2c34 | -30.5* | 28.2µM* | ? | 3.77µM* | 0.3% | -15.6%
O=[n+]1c2c(n([O-])c3cc(F)c(N4CCCC4)cc31)CCC2 | . | ? | . | -27.6% | . | -14.3%
CCC(C)NC(=O)CN(c1ccc(OC)cc1)S(=O)(=O)c1ccccc1 (centres undefined) | -0.9 | 6.0% | 3.9% | 21.2µM* | 0.3% | ?
CC(C)[C@@H]1Cc2[nH][nH]c(=O)c2[C@H](c2ccc(F)cc2)O1 | . | . | . | 23.8µM* | . | .
COc1cc(/C=C2\SC(c3ccc(C)cc3)=NC2=O)cc(OC)c1OC | -1.7 | ? | 0.7% | 20.1% | -10.0% | ?
CCOC(=O)CSc1nnc(NCC(=O)OC)c(=O)[nH]1 | 3.2 | -15.9% | 1.2% | ? | 1.5% | 39.8µM*
COc1ccc(S(N)(=O)=O)cc1N(C)S(=O)(=O)c1ccccc1 | -1.0 | -3.3% | 2.3% | 26.7µM* | 3.4% | ?
COc1cc(OC)c(OC)cc1/C=C1/C(=O)N=C(N)N1C | 0.1 | -14.7% | 4.2% | 21.2µM* | 8.1% | ?
CS(=O)(=O)C1=NSC2=NC(=O)/C(=C\c3cccn3-c3ccccc3Cl)C(=N)N21 | 14.7 | -22.0% | -4.9% | ? | -9.3% | -22.0%
Cc1cc(C)c(Nc2n[nH]c(=S)s2)cc1C | . | -5.4% | . | 26.7µM* | . | .
Cn1c(CNc2ccc(Cl)cc2)nnc1SCC#N | 0.1 | -17.2% | 0.5% | -7.0% | 1.2% | 5.9%
Cc1ccc(CNC(=O)c2cn(C3CCCCC3)c(=O)c3c2c2ccccc2n3C)o1 | -8.2 | -10.0% | 2.5% | ? | 0.3% | 79.4µM*
Cc1cccc2c3c([nH]c12)CCNC3 | 1.4 | -7.5% | -1.0% | 23.8µM* | 5.5% | ?
CN(C)c1ccc(/C=C/C(=O)c2c(O)c3ccccc3oc2=O)cc1 | 1.0 | ? | 10.1% | -6.2% | -2.0% | ?
CCN(CC)c1ccc(/C=N/NC(=O)C2CC2)cc1 | 0.2 | -9.8% | 4.3% | -7.8% | -8.5% | -8.8%
